# The panel holds about 79,000 compounds, 15% with a hit somewhere; the sample as a whole holds those more often. Unmarked numbers belong to inactive results. Active and inactive are the calls of the source. No stated cut-off is given here; in the data, active means growth inhibition above about 70%; inactive means the rest.
# What was measured:
# [1] = NCI Yeast Anticancer Drug Screen. Data for the rad50 strain (AID 155);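 further: 0% = growth of vehicle-only cultures of the same strain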; settings: S. cerevisiae rad50 strain growth inhibition, hits give high values
# Method in brief: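 Growth of the mutant yeast was measured after compound exposure and referenced to vehicle-treated cultures.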
# [2] = NCI Yeast Anticancer Drug Screen. Data for the mec2-1 strain (AID 157); settings: S. cerevisiae mec2-1 strain, hits give high values
# Method in brief: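 Compounds were applied to mec2-1 yeast cells. Their growth was then compared with that of vehicle-treated cultures to give growth inhibition.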
# [3] = NCI Yeast Anticancer Drug Screen. Data for the sgs1 mgt1 strain (AID 161);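 further: 0% = growth of cultures given vehicle only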; settings: S. cerevisiae sgs1 mgt1 strain, hits give high values
# Method in brief: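 Yeast cells carrying a defined DNA-repair defect were exposed to test compounds. Growth inhibition was measured relative to vehicle-treated controls.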
# [4] = NCI Yeast Anticancer Drug Screen. Data for the cln2 rad14 strain (AID 165);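 further: 0% = growth equal to vehicle treated cultures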; settings: S. cerevisiae cln2 rad14 strain, hits give high values
# Method in brief: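 Strain: cln2 rad14 yeast, altered in cell cycle control and DNA damage repair. Read-out: growth inhibition vs vehicle.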
# [5] = NCI Yeast Anticancer Drug Screen. Data for the bub3 strain (AID 167); settings: S. cerevisiae bub3 mutant strain, hits give high values
# Method in brief: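 Whole-cell yeast assay. The mutant strain was incubated with compounds, and growth inhibition was determined by comparison with vehicle-treated cells.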
# [6] = NCI Yeast Anticancer Drug Screen. Data for the mlh1 rad18 strain (AID 175); settings: S. cerevisiae mlh1 rad18 strain growth inhibition, hits give high values
# Method in brief: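 A repair-deficient yeast strain is exposed to test compound, and growth is scored relative to vehicle-treated controls.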
# [7] = at 5.0 µM (retest, dose inferred, filed as 0.5)
# [8] = at 50.0 µM (retest, dose inferred, filed as 5.0)
Compound,"growth inhibition [1, 7] [%]","growth inhibition [1, 8]",growth inhibition ([1]; at 50.0 µM),"growth inhibition [2, 7] [%]","growth inhibition [2, 8]",growth inhibition ([2]; at 50.0 µM),"growth inhibition [3, 7]","growth inhibition [3, 8]",growth inhibition ([3]; at 50.0 µM),"growth inhibition [4, 7] [%]","growth inhibition [4, 8]",growth inhibition ([4]; at 50.0 µM),"growth inhibition [5, 7] [%]","growth inhibition [5, 8]",growth inhibition ([5]; at 50.0 µM),"growth inhibition [6, 7] [%]","growth inhibition [6, 8]",growth inhibition ([6]; at 50.0 µM)
Cc1occc1C(=S)Nc1ccc(Cl)c(C(=O)OCC2CC2)c1,-14,-3%,84.8% (active),-21,5%,86% (active),-15%,-3%,81.4% (active),2,62%,82.5% (active),-3,17%,80.2% (active),-2,8%,16.2%
Cc1ccc(NC(=O)CSC(N)=O)cc1,4,92% (active),97.5% (active),4,96% (active),98.5% (active),3%,94% (active),99.1% (active),2,94% (active),97.5% (active),4,96% (active),97.8% (active),2,94% (active),97.7% (active)
O=C(/C=C/C(=O)c1ccc(O)cc1)c1ccccc1,-1,89% (active),12.4%,-1,85% (active),26.6%,-3%,82% (active),30.8%,3,90% (active),24.6%,-6,87% (active),38.6%,-1,94% (active),24.7%
CC(/C=C/c1cccs1)=N\C(=S)NC(N)=S,-1,0%,3.7%,10,32%,28.4%,1%,12%,26.7%,-1,-4%,2.05%,1,52%,77.8% (active),-5,12%,25.9%
Clc1ccc(CN2CCCN(Cc3ccc(Cl)cc3)C2C2CCC=CO2)cc1 (configuration not stated),4,19%,66.1%,-18,17%,24.5%,-17%,42%,72.6% (active),-4,7%,46.9%,6,17%,56.3%,-14,36%,45%
O=C(c1ccco1)N(C(=S)N1CCN(c2ccccn2)CC1)c1ccccc1,3,76% (active),77.2% (active),8,51%,47.4%,-1%,71% (active),63.4%,31,53%,36.5%,-2,60%,53%,-2,78% (active),57.4%
CCOP(=O)(CCCOc1cc(Cl)c(Cl)cc1Cl)OCC,1,99% (active),98.7% (active),2,99% (active),98.9% (active),14%,100% (active),99% (active),7,99% (active),93.7% (active),6,99% (active),94.2% (active),2,99% (active),98.6% (active)
Cc1nc2c(=O)[nH]c3ccc(Cl)cc3c2o1,3,60%,42.5%,3,59%,38.1%,9%,90% (active),40.7%,7,12%,77.3% (active),6,75% (active),60.2%,8,89% (active),46.2%
Cc1c(Cl)nc(-c2ccccc2)nc1C(=O)CCl,43,78% (active),22.1%,67,91% (active),-0.1%,90% (active),93% (active),70.5% (active),22,66%,9.45%,38,86% (active),-34.3%,65,89% (active),4.5%
C[N+](C)(C)CCC(=O)c1ccco1,7,99% (active),99.5% (active),16,100% (active),99.7% (active),10%,99% (active),99.5% (active),8,99% (active),96% (active),7,99% (active),99.7% (active),4,99% (active),99.2% (active)
O=c1[nH]c2c([N+](=O)[O-])cc(Cl)cc2nc1/C=C(\O)c1ccccc1,17,81% (active),49.6%,-3,65%,4.65%,7%,63%,66.8%,4,59%,45.4%,16,77% (active),-2.5%,-9,80% (active),83.9% (active)
CSc1nc(=S)c2[nH]c(C)nc2[nH]1,0,4%,93.3% (active),-2,-3%,99.6% (active),0%,1%,99.2% (active),-3,6%,98.5% (active),-1,-6%,99.6% (active),1,3%,97.5% (active)
C=CC(=O)NC(=O)Nc1ccc(Cl)cc1,18,97% (active),98% (active),32,98% (active),98.2% (active),27%,99% (active),98.9% (active),10,98% (active),97.5% (active),23,97% (active),98.3% (active),25,99% (active),98.7% (active)
C[C@]12CC[C@H](O)C[C@@H]1CC[C@@H]1[C@@H]2C(=O)C[C@]2(C)C3=CC(=O)O[C@H]3C[C@@H]12,40,97% (active),98.2% (active),27,98% (active),91% (active),32%,98% (active),94% (active),-3,94% (active),57.6%,11,97% (active),92.6% (active),34,98% (active),96.8% (active)
OC1(C2CCCCC2)c2ccccc2Cc2ccccc21,6,80% (active),97.2% (active),13,76% (active),98% (active),12%,93% (active),96.4% (active),-1,86% (active),95.4% (active),9,90% (active),96.8% (active),7,90% (active),97% (active)
COC(=O)C([NH-])c1ccccc1.COC(=O)C([NH-])c1ccccc1.[Cl][Pt+2][Cl] (configuration not stated),16,81% (active),69%,11,37%,46.9%,39%,76% (active),76.3% (active),0,43%,58%,5,27%,30.2%,21,60%,76.7% (active)
CCOC(=O)C(CCc1ccccc1[N+](=O)[O-])C(C)=O (configuration not stated),4,61%,78.9% (active),2,11%,27.6%,-3%,42%,66.8%,-1,8%,-8.55%,-3,8%,54%,-20,45%,69.7%
O=S(=O)(O)c1cc(N=Nc2ccc(O)c(O)c2)ccc1/C=C/c1ccc(N=Nc2ccc(O)c(O)c2)cc1S(=O)(=O)O,29,83% (active),57%,30,89% (active),67.6%,23%,89% (active),68.5%,31,31%,18.8%,34,86% (active),76.3% (active),33,83% (active),75.4% (active)
Nc1ccc2c(c1)[nH]c(=O)c1cccc(Cl)c12,-32,89% (active),96.1% (active),-34,88% (active),55.3%,-39%,80% (active),61.2%,-31,94% (active),63.9%,-52,90% (active),32.5%,-40,95% (active),93.1% (active)

# From PubChem BioAssay (NCI)
